Screening data from PubChem BioAssay.
BRCT inh green = qHTS Assay for Inhibitors of BRCT-Phosphoprotein Interaction (Green Fluorophore); Potency, µM (titrated, usually from 76.9 µM), without a hit: top-dose activity change, negative = inhibition, usual class: inhibitors; BRCA1 BRCT-phosphopeptide binding, green fluorescence polarization; hit rate 0.05% among 75,000;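 note: potency is the fitted concentration of half-maximal effect; plate controls were peptide without protein for full effect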
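Fluorescence polarization: His-tagged BRCT (~35 kDa BRCA1 C-terminus, 250 nM) bound to 100 nM fluorescein-labeled phosphorylated 10-aa BACH1 peptide, pH 7.3 phosphate buffer with DTT and Tween 20. Compounds incubated 12 min at room temperature; inhibition read as lowered polarization.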
Tau fil binding = qHTS Assay for Tau Filament Binding | Microtubule-associated protein tau (Homo sapiens), P10636 | recombinant tau filaments, thioflavin S fluorescence, 15 h; filaments grown with octadecylsulfate alongside compound | Potency, µM (top dose mostly 57.1 µM), inactives show at the highest dose activity change, negative = inhibition | hit rate 2% among 71,000 | AID 596, 2007;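 note: potency is the fitted concentration of half-maximal effect; % is set by controls: 0 for no effect and ±100 for the full control effect; actives lower thioflavin S fluorescence by blocking filaments or displacing dye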
Target sequence (P10636 whole entry, looked up): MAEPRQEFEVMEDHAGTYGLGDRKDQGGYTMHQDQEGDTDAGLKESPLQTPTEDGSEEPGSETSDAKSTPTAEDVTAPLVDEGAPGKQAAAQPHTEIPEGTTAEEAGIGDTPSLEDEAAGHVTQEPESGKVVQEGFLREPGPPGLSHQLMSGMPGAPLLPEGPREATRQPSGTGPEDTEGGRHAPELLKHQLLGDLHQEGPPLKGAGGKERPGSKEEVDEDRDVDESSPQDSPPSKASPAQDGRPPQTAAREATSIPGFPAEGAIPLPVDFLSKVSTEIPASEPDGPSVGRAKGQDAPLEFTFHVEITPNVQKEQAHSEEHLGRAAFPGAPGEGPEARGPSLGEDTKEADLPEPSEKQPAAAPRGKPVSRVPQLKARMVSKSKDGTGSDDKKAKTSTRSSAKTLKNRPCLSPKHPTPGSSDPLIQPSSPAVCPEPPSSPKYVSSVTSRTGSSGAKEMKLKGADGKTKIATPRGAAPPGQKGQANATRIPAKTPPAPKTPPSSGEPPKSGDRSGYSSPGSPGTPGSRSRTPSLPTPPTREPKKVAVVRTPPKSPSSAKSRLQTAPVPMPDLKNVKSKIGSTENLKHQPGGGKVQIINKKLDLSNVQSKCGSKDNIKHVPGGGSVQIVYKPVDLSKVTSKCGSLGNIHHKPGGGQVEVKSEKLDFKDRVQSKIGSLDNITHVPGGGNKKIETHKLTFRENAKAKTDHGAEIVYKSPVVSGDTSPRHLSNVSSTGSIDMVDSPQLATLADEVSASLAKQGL
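Thioflavine S fluorescence (ex 450, em 510 nm) reports filaments formed from 1 uM human tau plus 30 uM ODS over 15 h at 37 C (10 mM HEPES pH 7.4, 100 mM NaCl, 5 mM DTT); compounds displacing dye or blocking filaments lower signal.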
YjeE inh = qHTS Assay for Inhibitors of YjeE; tRNA threonylcarbamoyladenosine biosynthesis protein TsaE (Escherichia coli (strain …; purified YjeE enzyme, qHTS inhibition assay; Potency, µM; hit rate 0.05% among 71,000
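Purified YjeE (10 uM) with BODIPY Texas Red-labeled ADP probe (2 uM); compounds pin-transferred, 15 min at room temperature. Binding inhibition read as decreased fluorescence polarization; ADP titration as control.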
Pol III holo inh = qHTS Assay for Inhibitors of DNA Polymerase III Holoenzyme System; AID 603, 2007; Potency, µM (titrated, usually from 57.1 µM), inactives show at the top dose activity change, negative = inhibition; hit rate 0.25% among 71,000; reconstituted DNA polymerase III holoenzyme replication, biochemical; note: potency is the fitted concentration of half-maximal effect; % is set by controls: 0 for no effect and ±100 for the full control effect
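Reconstituted *E. coli* holoenzyme (0.35 nM Pol III, 1 nM beta, 154 nM SSB, 2 nM primase) was preincubated with compound for 15 min at RT. Synthesis on 1.4 nM ssM13Gori ran 35 min, then was stopped with PicoGreen/EDTA and read as dsDNA fluorescence.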
BRCT inh red = qHTS Assay for Inhibitors of BRCT-Phosphoprotein Interaction (Red Fluorophore). BRCT-phosphopeptide binding, red fluorescence polarization. Potency, µM (highest dose often 76.9 µM), inactives show top-dose activity change, negative = inhibition, hits mostly inhibitors. hit rate 0.03% among 75,000. AID 892, 2007; note: % is set by controls: 0 for no effect and ±100 for the full control effect
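Rhodamine-labelled pBACH1 10-mer (100 nM) bound to BRCT domain (100 nM) at pH 7.3; compounds incubated 12 min room temperature, polarization read. Free peptide defines full inhibition; unlabelled decapeptide titrated as control.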
Hsp90 Hop PPI = qHTS Assay for Disrupters of an Hsp90 Co-Chaperone Interaction; hit rate 0.44% among 71,000; Potency, µM (doses to about 57 µM), inactives show at the top dose activity change, negative = inhibition; AlphaScreen TPR2A-His6 binding biotin-Hsp90 C-terminal peptide; Hsp90 C-terminal peptide / TPR2A (Hop) interaction, human; active = well fitted curve in either direction with a large enough effect; inconclusive = small, poorly fitted or top-dose-only effect, or another doubt; note: potency is the fitted concentration of half-maximal effect; % is set by controls: 0 for no effect and ±100 for the full control effect
Hsp90 TPR2A CRC = Confirmation Concentration-Response Assay and Counterscreen for Disrupters of an Hsp90 Co-Chaperone Interaction; activity, negative = inhibition, % at 40 µM or 46 µM, hits read low; AlphaScreen TPR2A-His6 / biotin-Hsp90 peptide binding; AID 632, 2007; shares compounds with Hsp90 Hop PPI; hit rate 100% among 45;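 active = compound lowering the Hsp90 and TPR2A binding signal, whether or not the linker counterscreen also flagged it as an artifact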
* = called active by the depositor; i = inactive; ? = inconclusive; . = no result given; ! = not active in a repeat; [ ] = another dose, or the depositor's remark. Rows were chosen to be rich in hits. Some 2.4% of all compounds tested hit in one or more screens of this group. Unless noted, calls come from the whole dose curve; as a rule, active = well fitted curve in the direction sought with a large enough effect; inconclusive = small, poorly fitted or top-dose-only effect, or another doubt; inactive = no such curve, though single readings can be large; an effect the other way counts as inactive or inconclusive.

SMILES	BRCT inh green	Tau fil binding	YjeE inh	Pol III holo inh	BRCT inh red	Hsp90 Hop PPI	others
CCOC(=O)CCCCC(=O)c1[nH]c(=O)[nH]c1CSc1nc2ccccc2[nH]1	0%	-9%	i	-5%	-3%	2.5µM*	Hsp90 TPR2A CRC=-100*[alpha-screen platform artifact]
COc1cc(CNc2ccc3[nH]c(=O)[nH]c3c2)ccc1OCC(=O)NC(C)(C)C	0%	13µM*	i	-17%	-4%	-11%
C[N+](C)(C)CC(=O)N/N=C\c1ccncc1	0%[15.4 µM]	10%[11.4 µM]	i	-15%[11.4 µM]	-1%[15.4 µM]	-3%[11 µM]
CCOC(=O)c1nn(-c2ccc(OC)cc2)c(=O)c2c(NC(=O)c3ccco3)scc12	-1%	-10%	i	1%	0%	0%
CCOC(=O)CCCCC(=O)c1[nH]c(=O)[nH]c1CSc1nc(C)cc(=O)[nH]1	0%	12%	i	-1%	-1%	1µM*	Hsp90 TPR2A CRC=-100*[alpha-screen platform artifact]
Brc1ccc(C2Nc3cccc4cccc(c34)N2)o1	-1%	10µM*	i	-10%	1%	?
CN(Cc1ccccc1)C(=O)N[C@@H](Cc1ccccc1)C(=O)O	-2%	0%	i	3%	-1%	1%
Cc1cc2oc3c(c(=O)c2cc1C)C(c1ccc(C(C)C)cc1)N(CCCN1CCOCC1)C3=O (configuration not stated)	-7%	4µM*	i	-6%	-3%	-9%
N#CC(C#N)=c1ccc2c(c1)N1C3=C(CCCC3)CC3CCCCC31N=2 (configuration not stated)	-1%	1.6µM*	i	4%	-3%	?
OC(CCN1CCOCC1)(c1ccc(Cl)cc1)C1CCCCC1 (configuration not stated)	-6%	20µM*	i	-4%	-1%	0%
CC(=O)[C@]1(O)CC[C@@H]2[C@H]3C[C@@H](C)C4=CC(=O)CC[C@@]4(C)[C@H]3[C@@H](O)C[C@]21C	-1%[15.4 µM]	10%[11.4 µM]	i	-10%[11.4 µM]	-1%[15.4 µM]	-1%[11 µM]
CCOc1ccc(C(=O)CCNC(Cc2cnc[nH]2)C(=O)O)cc1 (configuration not stated)	0%	-1%[11.4 µM]	i	-2%[11.4 µM]	1%	?	Hsp90 TPR2A CRC=-93*[alpha-screen platform artifact]
Cc1cc(C(=O)Nc2sc3c(c2C#N)CCCCC3)cs1	1%	20%	i	-5%	1%	1%
c1ccc2c(c1)c1ccccc1n2Cn1c2ccccc2c2ccccc21	-1%[15.4 µM]	-3%[11.4 µM]	i	-6%[11.4 µM]	0%[15.4 µM]	4%[11 µM]
OCCN1CCN(C(=S)c2ccc(Cl)c(Cl)c2)CC1	2%	7%	i	7%	0%	?
O=C(Nc1cccc(C(=O)N2CCOCC2)c1)c1ncn[nH]1	-1%	6%	i	-1%	-1%	25µM*	Hsp90 TPR2A CRC=-83*[alpha-screen platform artifact]
CCOC(=O)CCCCC(=O)c1[nH]c(=O)[nH]c1CN1CCOCC1	-2%	5%	i	4%	-1%	2.5µM*	Hsp90 TPR2A CRC=-99*[alpha-screen platform artifact]
O=C(O)CCCCCC[C@@H]1C(=O)NC(=O)N1CC[C@@H](O)C1CCCCC1	.	-1%	i	-6%	.	-9%
CN1CCN(Cc2cc(COCc3ccccc3)c3cccnc3c2O)CC1	0%	2%	i	-6%	2%	1.6µM*	Hsp90 TPR2A CRC=-100*[alpha-screen platform artifact]
Cc1ccc(S(=O)(=O)NC(=O)c2cc(C)n(CCCn3ccnc3)c2C)cc1	0%	-1%	i	5%	0%	4µM*	Hsp90 TPR2A CRC=-100*[alpha-screen platform artifact]
OCc1ccnc2c(O)cccc12	-1%	-8%	i	-7%	1%	3.2µM*	Hsp90 TPR2A CRC=-100*[alpha-screen platform artifact]
COc1cccc(NC(=O)CSc2nc3c(c(-c4ccco4)c2C#N)CCCC3)c1	1%	?	i	-8%	0%	-2%
Cc1cc(C)n(-c2nnc(C)c(=O)[nH]2)n1	1%	-6%[11.4 µM]	i	-1%[11.4 µM]	-3%	1.6µM*	Hsp90 TPR2A CRC=-100*[alpha-screen platform artifact]
CCOC(=O)c1sc2nc(N3CCOCC3)c3c(c2c1N)CCN(C)C3	-3%	7.9µM*	i	-3%	0%	-3%
COc1cccc2c1[C@@H]1CN(CCCCn3c(=O)[nH]c4c(sc5ncc(-c6ccccc6)nc54)c3=O)C[C@H]1CO2	-1%	?	i	15%	-2%	?
SMILES	BRCT inh green	Tau fil binding	YjeE inh	Pol III holo inh	BRCT inh red	Hsp90 Hop PPI	others
CC(=O)CC(=O)Nc1ccccc1	-1%	1%	i	-4%	-1%	3%
O=C(c1ccc(-n2c(=O)c(=O)[nH]c3ccccc32)cc1)N1CCCN(Cc2ccccc2)CC1	0%	.	.	.	-2%	.
CCCc1cc(C(N)=O)c(NC(=O)c2ccoc2C)s1	4%	-24%	i	1%	0%	?
C=C[C@@](C)(O)CC[C@H]1[C@]2(C)CCCC(C)(C)[C@H]2CC[C@]1(C)O	.	?	i	-4%	.	0%
O=c1ccn([C@H]2O[C@H](CO)[C@@H](O)[C@@H]2O)c(=O)[nH]1	.	?	i	-3%	.	0%
O=C(O)c1ccccc1N[C@H](c1ccccc1)c1ccc2cccnc2c1O	1%[15.4 µM]	-1%[11.4 µM]	i	-10%[11.4 µM]	0%[15.4 µM]	-15%[11 µM]
O=C(CN1CC(=O)Oc2ccccc21)OCC(=O)c1ccccc1	-4%	-4%	i	-6%	-1%	3.2µM*	Hsp90 TPR2A CRC=-100*[alpha-screen platform artifact]
COCCn1c(CN2CCN(c3ccc(OC)cc3)CC2)nc2c1c(=O)n(C)c(=O)n2C	-3%	-1%	i	0%	0%	0%
CCN(CC)CCCC(C)NC(=O)c1ccc(-n2c(=O)c(=O)[nH]c3ccccc32)cc1 (configuration not stated)	-3%	.	.	.	0%	.
Nc1nc(N)nc(-c2ccccn2)n1	-3%	6%	i	-2%	-1%	7.9µM*	Hsp90 TPR2A CRC=-99*[alpha-screen platform artifact]
